Screens as filed in PubChem.
Only a selection was taken, and hits are over-represented in it overall.
RmlCD inh mix – RmlC and RmlD coupled enzyme inhibitors, primary screen, biochemical, 384-well, compound mixtures, retest; RmlC/RmlD coupled enzyme inhibition, 384-well mixture HTS; inhibition, % at 5.5 µM; 0.39% of 110,000 active; in the data active = inhibition above about 30%, passing the limit was not always enough
HIV RNase H inh-1 – HIV-1 RT RNase H inhibitors, primary screen, biochemical, fluorescence | inhibition, % at 10 µM | AID 565, 2006 | RT-RNase H RNA/DNA duplex cleavage | Gag-Pol polyprotein (Human immunodeficiency virus type 1 group M subtype B (isolate … | 1.9% of 65,000 active; in the data active = inhibition above about 50%
HIV RNase H inh-2 – HIV-1 RT RNase H inhibitors, retest, confirmation, biochemical; shares compounds with HIV RNase H inh-1; Recombinant RT RNase H, fluorescent RNA/DNA duplex cleavage; inhibition, % at 10 µM; 39% of 1,000 active; AID 651, 2007; in the data active = inhibition above about 48%
RmlCD artifact – counter-screen for RmlC/RmlD inhibitors: fluorescence artifact, dose response, artefact control, biochemical; shares compounds with RmlCD inh mix; RmlC/RmlD assay fluorescence artifact counter-screen; calls only; 96% of 360 active; AID 1696, 2009; call rule not given here;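 note: compound alone with no enzyme and no substrates present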
Numbers stand for hits; . = inactive; ? = inconclusive; / = not tested or not shown; + = active, no number.

SMILES | RmlCD inh mix | HIV RNase H inh-1 | others
Cc1ccccc1-c1c(C)oc2cc(O)ccc2c1=O | 38 | . | RmlCD artifact=+
CN(C)CCCN1c2ccc([N+](=O)[O-])cc2CCc2cc([N+](=O)[O-])ccc21 | . | /
Cc1cc(C(F)(F)F)nn1CC(=O)N(C)C1CCCCC1 | . | /
COC(=O)C1=CNC=C(C(=O)OC)C1c1cccc(OC)c1 | 50 | . | RmlCD artifact=+
CC(C)Oc1ccc2c3c(c(=O)oc2c1)CCC3 | . | .
CCCSc1cc(N2CCOCC2)nc(-c2ccccc2Cl)n1 | . | /
C#CCNC(=O)C1=C[C@@H](c2ccc3c(c2)OCO3)C[C@@H](OCCCCO)O1 | . | /
Nc1c(C(=O)NCc2cccnc2)sc(=S)n1-c1ccccc1 | . | 60 | HIV RNase H inh-2=63
CN(C)Cc1c(O)ccc2c3c(c(=O)oc12)CCCCC3 | 117 | / | RmlCD artifact=+
O=C1CC(Cc2ccccc2)C(=O)N1CCCn1ccnc1 (configuration not stated) | / | .
CNC(=O)/C(C#N)=c1\s/c(=C/C(=O)OC)c(=O)n1-c1ccccc1 | . | /
Cc1cc(C)cc(NC(=O)CSc2nc(N)c(NC(=O)c3cccs3)c(=O)[nH]2)c1 | . | /
N#CC1=C2SCN(Cc3ccccc3)CN2C(=O)CC1c1ccc2c(c1)OCO2 (configuration not stated) | . | .
O=C(CSc1nc(-c2ccc(F)cc2)cc(C(F)(F)F)n1)NCc1ccco1 | . | /
O=C(O)c1ccc2c(c1)NC(=O)C(N1CCCC1)S2 (configuration not stated) | . | 92.1 | HIV RNase H inh-2=62.8
O=C(C1CC(c2ccccc2O)=NO1)N1CCCCC1 (configuration not stated) | . | /
CC(=O)c1cc2cc(O)ccc2o1 | 136 | . | RmlCD artifact=+
O=C1NC(c2cccnc2)Nc2sc3c(c21)CCCC3 (configuration not stated) | . | /
Oc1cccc(/C=N/c2c(-c3ccco3)nc3ccccn23)c1 | ? | .
COc1ccccc1Oc1c(C)oc2c(CN3CCN(C)CC3)c(O)ccc2c1=O | / | .
COc1cc(OC)c(C2C(C(=O)O)c3ccccc3C(=O)N2C)cc1OC (configuration not stated) | . | .
CC(C)(C)C1CCc2c(sc(NC(=O)c3ccco3)c2C(N)=O)C1 (configuration not stated) | 64 | / | RmlCD artifact=+
C#CCNC(=O)C1=C[C@@H](c2ccc(C(F)(F)F)cc2)C[C@@H](OCCCCO)O1 | . | /
CCCCC(CC)Cn1c2nc3ccccc3nc2c2c(=N)oc(C)nc21 (configuration not stated) | / | 68 | HIV RNase H inh-2=65
CN1c2ccsc2C(O)=C(C(=S)Nc2ccc(F)c(Cl)c2)S1(=O)=O | . | /
SMILES | RmlCD inh mix | HIV RNase H inh-1 | others
C=CCSc1nc2c(c(=O)[nH]c(=O)n2C)n1C(C)C | . | 76 | HIV RNase H inh-2=59
O=S(=O)(c1ccc(Cl)cc1)n1nnc2ccccc21 | . | /
CC1CCCCN1C(=O)/C(=C\c1ccccc1)c1ccccc1 (configuration not stated) | . | /
COc1ccc2cc(CN(Cc3cccs3)Cc3nnnn3Cc3ccccc3)c(=O)[nH]c2c1 | . | /
O=C1CC(N(CCc2ccccc2)C(=S)Nc2cc(Cl)ccc2Cl)C(=O)N1c1c(Cl)cccc1Cl (configuration not stated) | . | /
CC(C)C[C@H](NC(=O)c1[nH]cnc1C(=O)N[C@@H](C)C(=O)OC(C)(C)C)C(=O)OC(C)(C)C | . | /
Cc1ccc(Cn2c(SCC(C)C)nc3c2c(=O)[nH]c(=O)n3C)cc1 | . | 87 | HIV RNase H inh-2=58
O=c1oc2cc(O)ccc2c2c1CCCC2 | 126 | . | RmlCD artifact=+
CN(C(=O)c1ccncc1)c1nnc(-c2ccccn2)s1 | 108 | . | RmlCD artifact=+
COC(=O)c1sc2cnccc2c1N | 34 | . | RmlCD artifact=+
CN1CCN(C(=O)C2=C[C@H](c3ccc(C(F)(F)F)cc3)C[C@H](OCc3ccc(CO)cc3)O2)CC1 | . | /
COC(=O)c1c(NC(=O)c2ccco2)sc(C)c1C | . | .
Cc1cc(N2CCC(C)CC2)nc(SCC(=O)c2ccccc2)n1 | . | /
O=C1CCC(=O)N1c1nc2nc(-c3ccccc3)cc(-c3ccccc3)n2n1 | 103 | . | RmlCD artifact=+
CCO[C@@H]1OC(C(=O)NCc2nc3ccccc3[nH]2)=C[C@H](c2coc3ccccc3c2=O)[C@H]1CCCO | . | /
CC(C)OP(=O)(OC(C)C)C1(O)C(=O)Nc2ccccc21 (configuration not stated) | . | /
COc1ccccc1-c1c(C)oc2c(CN3CCN(CCO)CC3)c(O)ccc2c1=O | / | . | RmlCD artifact=.
CCn1c(SCC(=O)Nc2oc(-c3ccccc3)c(-c3ccccc3)c2C#N)nnc1-c1ccncc1 | . | /
Nc1nc(N)c2nc(-c3ccccc3)c(N)nc2n1 | 119 | . | RmlCD artifact=+
CN1CCN(C(=O)CSc2nc(-c3cccs3)ccc2C#N)CC1 | . | .
COCCn1c(-c2ccc(-c3ccccc3Cl)o2)nc2c1c(=O)[nH]c(=O)n2CC(C)C | 144 | 73 | HIV RNase H inh-2=73;RmlCD artifact=+
Nc1ccc(Sc2ccccc2CC(=O)O)cc1 | . | /
CN(C)S(=O)(=O)c1ccc(-c2cn3ccccc3n2)cc1 | 40 | / | RmlCD artifact=+
c1ccc(Cc2nnc3sc(-c4cccs4)nn23)cc1 | . | 85 | HIV RNase H inh-2=.
COC(=O)C1=CN(CC2CCCO2)C=C(C(=O)OC)C1c1ccccc1C(F)(F)F (configuration not stated) | . | /
SMILES | RmlCD inh mix | HIV RNase H inh-1 | others
COc1cc(-c2nc3ccccn3c2/N=C/c2ccccc2)ccc1O | 67 | / | RmlCD artifact=+
CCOC(=O)c1c(NC(=O)c2cc(CC(C)C)on2)sc(C(C)=O)c1C | . | /
CCOC(=O)CSc1ccc(S(=O)(=O)N(C)C2CCCCC2)cc1[N+](=O)[O-] | . | /
CCc1ccccc1NC(=O)Cn1nc(C(F)(F)F)cc1C1CC1 | . | /
COc1ccccc1-c1c(C#N)c(SCC(=O)N2CCCC2)nc(C)c1C(N)=O | . | 65 | HIV RNase H inh-2=.
Cc1cc(=O)oc2cc(Oc3ncccn3)ccc12 | . | .
CCOC(=O)c1sc(Nc2nc3c(OC)cccc3s2)nc1C | 79 | . | RmlCD artifact=+
N#Cc1ccccc1NC(=O)Nc1ccc(Cl)cc1 | 40 | / | RmlCD artifact=+
CN1CCN(CCCNC(=O)c2ccc3c(c2)N(Cc2ccccc2)CCS3)CC1 | 38 | . | RmlCD artifact=+
CCOC(=O)N1CCC(N2Cc3cccc(C(=O)NCc4ccccc4OC)c3C2=O)CC1 | . | .
CCOC(=O)c1c(N)sc(-c2ccccc2)c1C | . | /
Cc1c(Br)c([N+](=O)[O-])nn1CC(=O)NCc1cccnc1 | . | /
CN(C)Cc1c(O)ccc2oc(Cc3ccccc3)cc12 | . | .
CCCc1cc(=O)oc2c(CN3CCCC3)c(O)ccc12 | 99 | . | RmlCD artifact=+
CCOC(=O)N1CCN(C(=O)c2ccc(CN(c3ccccc3)S(C)(=O)=O)cc2)CC1 | . | .
CCOC(=O)c1sc(=S)n(-c2ccccc2Cl)c1SC | . | /
CN(C(=O)c1ccno1)c1nnc(-c2ccccn2)s1 | + | . | RmlCD artifact=+
CCc1ccccc1NC(=O)CSc1nnc(Cn2nnc3ccccc32)n1C | . | /
[O-]C1=N/[N+](=C/c2ccccc2Cl)CC1 | . | /
CCN1C(=O)N(C)[C@@H](c2ccccc2)C(C(C)=O)=C1C | . | /
c1ccc(-c2nc(CSc3n[nH]c(-c4cccs4)n3)cs2)cc1 | . | /
